Screens deposited in PubChem by National Center for Advancing Translational Sciences (NCATS).
Compounds with a hit are over-represented: about 10% of the library has one in this group of screens.
HEK cytotox – Cytotoxic Profiling in HEK 293 Cell Line of Diverse Libraries Using Quantitative High-Throughput Screening; Potency, µM (series often up to 115 µM), inactives show top-dose activity change, negative = cytotoxicity, usual class: inhibitors; 6.6% of 94,000 active; AID 1345083, 2018; HEK 293 viability, ATP luminescence (CellTiter-Glo), 48-72 h; further: potency means the concentration at half of the fitted maximal effect; on the % scale 0 is the no-effect control and ±100 the full control effect; nearly all actives have a fitted effect of over 60% in size
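250 HEK 293 cells/well; compound by pintool; incubated 48 or 72 hr at 37 degree Celsius; CellTiter-Glo added, 10 min RT, luminescence imaged.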
hNpr1 antagonist – Natriuretic polypeptide receptor (hNpr1) antagonism - Primary qHTS. Potency, µM (doses to about 46.3 µM), inactives show top-dose activity change, negative = inhibition, actives largely listed as inhibitors. 1.6% of 76,000 active. HEK293 hNpr1 GloSensor cGMP, ANP-stimulated luminescence; calls by dose curve; further: potency means the concentration at half of the fitted maximal effect; on the % scale 0 is the no-effect control and ±100 the full control effect; nearly all actives have a fitted effect of over 60% in size
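HEK293 cells stably expressing human Npr1 and cGMP GloSensor pGS-40F, loaded 2 h with 2% GloSensor reagent, given compound 30 min at room temperature. Luminescence read before and 20 min after 0.1 nM hNppA.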
GPT2 inh – Primary qHTS assay for inhibitors of Glutamate pyruvate transaminase 2 (GPT2); Alanine aminotransferase 2 (Homo sapiens), Q8TD30; Recombinant GPT2, coupled pyruvate oxidase/HRP Amplex Red fluorescence; Potency, µM (titrated, usually from 57.7 µM), for inactives: at the highest dose activity change, negative = inhibition, most hits filed as inhibitors; 0.25% of 100,000 active; AID 1671188, 2021; further: potency means the concentration at half of the fitted maximal effect; on the % scale 0 is the no-effect control and ±100 the full control effect; nearly all actives have a fitted effect of over 60% in size
Target sequence (Q8TD30 whole entry, looked up): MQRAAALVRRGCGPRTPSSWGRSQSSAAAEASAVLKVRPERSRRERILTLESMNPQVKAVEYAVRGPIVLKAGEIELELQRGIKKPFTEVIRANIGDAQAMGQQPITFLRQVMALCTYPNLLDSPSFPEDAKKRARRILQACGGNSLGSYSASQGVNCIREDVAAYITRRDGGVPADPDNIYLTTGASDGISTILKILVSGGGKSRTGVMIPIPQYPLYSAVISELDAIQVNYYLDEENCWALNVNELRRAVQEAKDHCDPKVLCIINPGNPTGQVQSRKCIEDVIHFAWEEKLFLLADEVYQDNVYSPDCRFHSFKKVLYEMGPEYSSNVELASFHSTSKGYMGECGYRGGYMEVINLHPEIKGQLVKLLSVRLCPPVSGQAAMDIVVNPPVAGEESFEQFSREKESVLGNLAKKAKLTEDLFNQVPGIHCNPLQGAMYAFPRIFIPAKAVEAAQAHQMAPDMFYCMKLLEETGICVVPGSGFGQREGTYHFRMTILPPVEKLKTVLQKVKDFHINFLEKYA
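Recombinant GPT2 (10ng/uL) with 250uM a-KG and 2mM L-alanine, 30 min at room temperature, in HEPES pH 7.5 buffer. Pyruvate detected by pyruvate oxidase/HRP/Amplex Red fluorescence after 30 min in the dark; AOA (50uM) as positive control.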
FLuc inh – Firefly luciferase inhibition profiling of diverse chemical library using quantitative high-throughput screening | purified P. pyralis luciferase, luminescence, biochemical | Luciferin 4-monooxygenase (Photinus pyralis), P08659 | 2.5% of 76,000 active | Potency, µM (titrated, usually from 115 µM), hits mostly inhibitors; further: potency means the concentration at half of the fitted maximal effect; on the % scale 0 is the no-effect control and ±100 the full control effect; nearly all actives have a fitted effect of over 65% in size
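Purified 10nM P. pyralis luciferase with 10uM D-luciferin and 10uM ATP in 50mM Tris acetate pH 7.5, 10mM Mg acetate, 0.01% Tween-20, 0.05% BSA. qHTS titration; luminescence read by CCD imager.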
NIH3T3 tox – Cytotoxic Profiling in NIH 3T3 Cell Line of Diverse Libraries Using Quantitative High-Throughput Screening. NIH 3T3 viability, CellTiter-Glo ATP luminescence, 48-72 h. Potency, µM (top dose mostly 96.7 µM), for inactives: at the top dose activity change, negative = cytotoxicity, hits mostly inhibitors. 4.3% of 94,000 active. AID 1345082, 2018; further: potency means the concentration at half of the fitted maximal effect; on the % scale 0 is the no-effect control and ±100 the full control effect; nearly all actives have a fitted effect of over 55% in size
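NIH 3T3 cells at 400 cells/well received 23 nL of compound by pintool and were incubated 48 or 72 h at 37 °C. Viability was read as ATP-coupled CellTiter-Glo luminescence.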
NPR1 antag cnf – Natriuretic polypeptide receptor (hNpr1) antagonism - Confirmation; shares compounds with hNpr1 antagonist; HEK293 hNpr1 cGMP GloSensor luminescence, ANP-stimulated; Potency, µM (series often up to 57.6 µM), inactives show top-dose activity change, negative = inhibition, usual class: inhibitors; 76% of 1,400 active; AID 1347044, 2019; calls by dose curve; further: potency means the concentration at half of the fitted maximal effect; nearly all actives have a fitted effect of over 70% in size
NPR2 antag – Natriuretic polypeptide receptor (hNpr2) antagonism - Subtype selectivity assay. HEK293 hNpr2 GloSensor cGMP luminescence, CNP-stimulated. Potency, µM (highest dose often 57.6 µM), for inactives: top-dose activity change, negative = inhibition, most hits filed as inhibitors. shares compounds with hNpr1 antagonist. 67% of 1,400 active; calls by dose curve; further: potency means the concentration at half of the fitted maximal effect; nearly all actives have a fitted effect of over 70% in size
FLuc inh counter – Natriuretic polypeptide receptor (hNpr1) antagonism - Confirmation firefly luciferase (FLuc) inhibition counterscreen. shares compounds with hNpr1 antagonist. purified FLuc enzyme, luminescence, Km substrate. Potency, µM (titrated, usually from 57.6 µM), without a hit: at the top dose activity change, negative = inhibition, usual class: inhibitors. 0.7% of 1,400 active; further: potency means the concentration at half of the fitted maximal effect; series mostly up to about 58 µM; 0% is about no effect
GloSensor cGMP – Natriuretic polypeptide receptor (hNpr1) antagonism - Counterscreen GloSensor control cell line | shares compounds with hNpr1 antagonist | HEK293 GloSensor cGMP, SNP-stimulated, luminescence | Potency, µM (titrated, usually from 57.6 µM), without a hit: at the top dose activity change, negative = inhibition, actives largely listed as inhibitors | 69% of 1,400 active; calls by dose curve; further: potency means the concentration at half of the fitted maximal effect; on the % scale 0 is the no-effect control and ±100 the full control effect; nearly all actives have a fitted effect of over 70% in size
GPT2 conf – Confirmatory qHTS assay for inhibitors of Glutamate pyruvate transaminase 2 (GPT2). shares compounds with GPT2 inh. 90% of 95 active. Potency, µM, hits mostly inhibitors. GPT2 enzyme, coupled Amplex Red pyruvate fluorescence. AID 1671187, 2021
The depositor's hits bear a star; i = inactive; ? = inconclusive; . = no result shown; ! = not active in a repeat; [ ] = dose if it differs, or a comment. Unless noted, the call rests on the fitted dose curve; in most records, active means well fitted curve in the direction sought with a large enough effect; inconclusive means small, poorly fitted or top-dose-only effect, or another doubt; inactive means no such curve, though single readings can be large; an effect the other way counts as inactive or inconclusive.

SMILES	HEK cytotox	hNpr1 antagonist	GPT2 inh	FLuc inh	NIH3T3 tox	GPT2 conf	others
COc1cccc(-c2nn(-c3ccccc3)c(OC(C)=O)c2-c2ccc(NC(=O)c3ccco3)cc2)c1	-29.4%	-19.0%	?	i	-15.3%	7.69*
Cn1nccc1OCc1cn2c(=O)n(C)cc(-c3ccc(F)cc3)c2n1	.	.	.	.	.	6.27*
CN(C)c1cccc(C(=O)N2CCNc3cnc(Nc4ccc(N5CCOCC5)cc4)nc3C2)c1	?	-25.9%	2µM*	i	-25.9%	1.93*
CCCCCCN(CCC(=O)NCCc1ccccc1)C(=O)c1cc(C)oc1C	8.91µM*	15.8µM*	-11.1%	i	?	.	NPR1 antag cnf=?;NPR2 antag=?;FLuc inh counter=-21.1%;GloSensor cGMP=?
O=[S+]([O-])(c1cccs1)N1CCCC2(CC(c3ccccc3)=NO2)C1 (centres undefined)	?	.	i	.	?	.
O=C1CCN(CC(O)C(F)(F)F)c2ccccc2CCN1Cc1ccccc1 (centres undefined)	?	.	-16.6%[27.3 µM]	.	-41.4%[46.1 µM]	.
O=C(NCCc1ccccn1)c1cc2n(n1)CC(c1ccc(Br)cc1)OC2 (centres undefined)	?	11.2µM*	-2.7%	i	?	.	NPR1 antag cnf=21.7µM*;NPR2 antag=24.3µM*;FLuc inh counter=-13.4%;GloSensor cGMP=24.3µM*
CCc1nc(-c2ccc(OC3CCN(C(=O)Cc4ccccc4F)C3)cc2)no1 (centres undefined)	?	.	-5.1%	.	?	.
O=C1CN(Cc2ccc(-c3cnc4c(OCc5ccccc5)nccn34)cc2)CCN1	?	?	i	?	?	.
c1cncc(-c2ccnc(NCCCN3CCCc4ccccc43)n2)c1	?	-18.1%	?	i	22.4µM*	2.17*
COc1ccc(Nc2cc(C(=O)NCc3cccnc3)c3c(c2)ncn3C)cc1	.	.	.	.	.	3.14*
O=S(=O)(O)c1ccc(-c2ncc[nH]2)cc1	i	.	i	.	-3.0%[138 µM]	.
O=C1C(Cl)=C(NCCN2CCOCC2)C(=O)c2ncccc21	.	.	1.37µM*	.	.	1.53*
COc1ncccc1-c1csc(CN2CCCC(C)(NC(C)=O)C2)c1 (centres undefined)	?	-1.6%[70.6 µM]	i	i	?	.
COc1ccc(C(=O)N[C@@H]2CCC[C@@H]2C(=O)NCCc2c[nH]c3ccc(OC)cc23)cc1	?	-10.1%	-7.9%	i	-23.3%	.
O=C(C1CC1)N1CCCC(Cc2noc(-c3ccccc3)n2)C1 (centres undefined)	?	3.9%	i	?	?	.
CCOc1cc(N2CCC(O)CC2)ccc1Nc1ncc2c(n1)N(C)c1ccccc1C(=O)N2C	.	.	12.2µM*	.	.	3.06*
Cc1ccc(NC(=O)CCNc2c(C)nc3cnccn23)c(F)c1	-12.2%	-3.0%	?	i	-17.0%	6.85*
COc1ccc2ccc(OCc3nc(C(=O)N(C)Cc4cc(C)no4)co3)cc2c1	?	?	i	i	?	.	NPR1 antag cnf=30.6µM*;NPR2 antag=?;FLuc inh counter=-21.6%;GloSensor cGMP=?
O=C(NCCO)c1ccc(-c2ncc3cnc(C4=CCOCC4)cn23)cc1	i	-1.3%[70.6 µM]	-6.2%[88.5 µM]	i	?	.
COc1ccc(N2CC3(C2)CN(c2ccccc2)C(=O)O3)cc1OC	?	-5.2%[70.6 µM]	?	i	-24.6%[138 µM]	?
CCC(=O)N1CCN(c2nc3c(s2)CC(C(=O)Nc2ccc(F)cc2C)CC3)CC1 (centres undefined)	?	-16.0%	i	i	-15.6%	.
Cc1cc(=O)n(CC(=O)Nc2cccc(Cl)c2)c(N2CCc3ccccc3C2)n1	?	20µM*	i	i	14.1µM*	.	NPR1 antag cnf=-29.7%;NPR2 antag=-22.7%;FLuc inh counter=0.7%;GloSensor cGMP=?
O=C(Cc1ccc(F)cc1)Nc1cccc(-c2nnc3n2CCCC3)c1	?	4.0%	0.3%	i	-19.5%	.
Cc1cc(C)n(-c2ccc(F)cc2CN2CCCC(CO)(Cc3ccccc3)C2)n1 (centres undefined)	?	-8.6%	-14.3%	i	?	.
SMILES	HEK cytotox	hNpr1 antagonist	GPT2 inh	FLuc inh	NIH3T3 tox	GPT2 conf	others
C=CC(=O)Nc1cccc(Nc2nc(Nc3ccc(NC4CN(CCF)C4)cc3OC)ncc2C(F)(F)F)c1	.	.	8.91µM*	.	.	3.06*
O=C(Nc1ccccc1)C1(CCO)CC12CCOCC2 (centres undefined)	-4.9%	.	i	.	-10.9%	.
COc1ccccc1CN1CCNc2cnc(Nc3ccccc3)cc2C1	89.1µM*	-0.9%[70.6 µM]	?	i	?	4.44*
c1ccc2c(CCNc3ccc(Nc4ccncc4)cc3)c[nH]c2c1	.	.	14.1µM*!	.	.	4.85*
CNC(=O)c1cc(C)nc2onc(C3CCCN(C(=O)c4ccccc4)C3)c12 (centres undefined)	-1.1%	.	.	.	-12.9%	.
COc1cccc([S+](=O)([O-])N2CCC3(C2)C(=NC2CCCC2)NC(=O)N3c2cc(F)cc(F)c2)c1 (centres undefined)	-14.9%	.	0.9%	.	?	.
Cc1ccc(-n2c(C3CCN(C(=O)Cc4ccccc4Cl)CC3)n[nH]c2=O)cc1	-1.3%	-2.5%	i	i	?	.
COc1cc(-c2nc3c([nH]2)CCCNC3=O)ccc1O	i	6.4%	?	i	?	6.11*
Cc1c(-c2ccccc2F)[nH]c2ccc(CNC(=O)CCc3cnccn3)cc12	?	-3.7%	?	?	?	.
CC(C)[C@]1(O)CN(C(=O)Cn2[nH]c3ccccc3c2=O)C[C@H]1C	-6.2%	5.0%	?	i	-1.7%	4.32*
